# Results reported in the supplement of paper PMC8728848.
# The sample as a whole holds a higher share of the strongest signals than the screen did.
# B1: OGAA (protein)
# chain: MVQKESQATLEERESELSSNPAASAGASLEPPAAPAPGEDNPAGAGGAAVAGAAGGARRFLCGVVEGFYGRPWVMEQRKELFRRLQKWELNTYLYAPKDDYKHRMFWREMYSVEEAEQLMTLISAAREYEIEFIYAISPGLDITFSNPKEVSTLKRKLDQVSQFGCRSFALLFADIDHNMCAADKEVFSSFAHAQVSITNEIYQYLGEPETFLFCPTEYCGTFCYPNVSQSPYLRTVGEKLLPGIEVLWTGPKVVSKEIPVESIEEVSKIIKRAPVIWDNIHANDYDQKRLFLGPYKGRSTELIPRLKGVLTNPNCEFEANYVAIHTLATWYKSNMNGVRKDVVMTDSEDSTVSIQIKLENEGSDEDIETDVLYSPQMALKLALTEWLQEFGVPHQY
# Experiments:
# Assay in all cases: glycan array binding signal (z-score within array); higher = stronger binding
# Conditions in all cases: glycan notation: IUPAC condensed, linker removed
# Gal3S(b1-4)Glc6S = target: Gal3S(b1-4)Glc6S
# In short: (§1)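 Arrays were curated from the Consortium for Functional Glycomics database, 3228 in total, and kept only where the protein sequence was available. Binding is expressed as a within-array Z-score. This score was averaged across arrays of the same protein sequence at different concentrations or buffers and across linkers, and negative values can be read as non-binding.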
# Gal3S6S(b1-4)GlcNAc6S = target: Gal3S6S(b1-4)GlcNAc6S
# In short: as §1
# GalNAc(b1-4)Gal(b1-4)Glc = target: GalNAc(b1-4)Gal(b1-4)Glc
# In short: as §1
# [1] = target: GalNAc(b1-4)GlcNAc(b1-2)Man(a1-3)[GalNAc(b1-4)GlcNAc(b1-2)Man(a1-6)]Man(b1-4)GlcNAc(b1-4)GlcNAc
# In short: as §1
# [2] = target: Glc(a1-6)Glc(a1-6)Glc(a1-6)Glc
# In short: as §1
# [3] = target: GlcNAc(a1-4)Gal(b1-4)GlcNAc(b1-3)Gal(b1-4)[Fuc(a1-3)]GlcNAc(b1-3)Gal(b1-4)[Fuc(a1-3)]GlcNAc
# In short: as §1
# [4] = target: GlcNAc(b1-2)Gal(b1-3)GalNAc
# In short: as §1
# [5] = target: GlcNAc(b1-2)[GlcNAc(b1-4)]Man(a1-3)[GlcNAc(b1-4)][GlcNAc(b1-2)[GlcNAc(b1-6)]Man(a1-6)]Man(b1-4)GlcNAc(b1-4)GlcNAc
# In short: as §1
# [6] = target: GlcNAc(b1-3)Gal(b1-4)GlcNAc(b1-3)Gal(b1-4)GlcNAc(b1-3)Gal(b1-4)GlcNAc(b1-2)[GlcNAc(b1-3)Gal(b1-4)GlcNAc(b1-3)Gal(b1-4)GlcNAc(b1-3)Gal(b1-4)GlcNAc(b1-6)]Man(a1-6)[GlcNAc(b1-3)Gal(b1-4)GlcNAc(b1-3)Gal(b1-4)GlcNAc(b1-3)Gal(b1-4)GlcNAc(b1-2)Man(a1-3)]Man(b1-4)GlcNAc(b1-4)[Fuc(a1-6)]GlcNAc
# In short: as §1
# [7] = target: GlcNAc(b1-3)Gal(b1-4)GlcNAc(b1-3)Gal(b1-4)GlcNAc(b1-3)Gal(b1-4)GlcNAc(b1-3)Gal(b1-4)GlcNAc(b1-2)[GlcNAc(b1-3)Gal(b1-4)GlcNAc(b1-3)Gal(b1-4)GlcNAc(b1-3)Gal(b1-4)GlcNAc(b1-3)Gal(b1-4)GlcNAc(b1-6)]Man(a1-6)[GlcNAc(b1-3)Gal(b1-4)GlcNAc(b1-3)Gal(b1-4)GlcNAc(b1-3)Gal(b1-4)GlcNAc(b1-3)Gal(b1-4)GlcNAc(b1-2)Man(a1-3)]Man(b1-4)GlcNAc(b1-4)[Fuc(a1-6)]GlcNAc
# In short: as §1
# [8] = target: GlcNAc(b1-4)GlcNAc(b1-4)GlcNAc(b1-4)GlcNAc(b1-4)GlcNAc
# In short: as §1
# [9] = target: GlcNAc(b1-4)GlcNAc(b1-4)GlcNAc(b1-4)GlcNAc(b1-4)GlcNAc(b1-4)GlcNAc
# In short: as §1
# [10] = target: Neu5Ac(a2-3)Gal(b1-3)GlcNAc(b1-2)[Neu5Ac(a2-3)Gal(b1-3)GlcNAc(b1-4)]Man(a1-6)[Neu5Ac(a2-3)Gal(b1-3)GlcNAc(b1-2)Man(a1-3)]Man(b1-4)GlcNAc(b1-4)GlcNAc
# In short: as §1
# [11] = target: Neu5Ac(a2-3)Gal(b1-3)GlcNAc(b1-6)GalNAc
# In short: as §1
# [12] = target: Neu5Ac(a2-3)Gal(b1-4)GlcNAc(b1-2)Man(a1-3)[Neu5Ac(a2-6)Gal(b1-4)GlcNAc(b1-2)Man(a1-6)]Man(b1-4)GlcNAc(b1-4)GlcNAc
# In short: as §1
# [13] = target: Neu5Ac(a2-3)Gal(b1-4)[Fuc(a1-3)]GlcNAc(b1-6)[Gal(b1-3)]GalNAc
# In short: as §1
# [14] = target: Neu5Ac(a2-3)Gal6S(b1-4)GlcNAc
# In short: as §1
# [15] = target: Neu5Ac(a2-6)Gal(b1-4)GlcNAc(b1-2)Man(a1-3)[Neu5Ac(a2-6)Gal(b1-4)GlcNAc(b1-2)Man(a1-6)]Man(b1-4)GlcNAc(b1-4)GlcNAc
# In short: as §1
# [16] = target: Neu5Ac(a2-6)Gal(b1-4)GlcNAc(b1-2)Man(a1-3)[Neu5Ac(a2-6)Gal(b1-4)GlcNAc(b1-2)Man(a1-6)]Man(b1-4)GlcNAc(b1-4)[Fuc(a1-6)]GlcNAc
# In short: as §1
# [17] = target: Neu5Ac(a2-6)GalNAc(b1-4)GlcNAc6S
# In short: as §1
# [18] = target: Neu5Ac(a2-8)Neu5Ac(a2-3)Gal(b1-3)GalNAc(b1-4)[Neu5Ac(a2-3)]Gal(b1-4)Glc
# In short: as §1
# [19] = target: Neu5Ac(a2-8)Neu5Ac(a2-3)[GalNAc(b1-4)]Gal(b1-4)Glc
# In short: as §1
# [20] = target: Neu5Ac(a2-8)Neu5Ac(a2-8)Neu5Ac(a2-3)[Gal(b1-3)GalNAc(b1-4)]Gal(b1-4)Glc
# In short: as §1
# [21] = target: Neu5Ac(a2-8)Neu5Ac(a2-8)Neu5Ac(a2-8)Neu5Ac(a2-3)[GalNAc(b1-4)]Gal(b1-4)Glc
# In short: as §1
# [22] = target: Neu5Ac(a2-8)Neu5Gc(a2-3)Gal(b1-4)GlcNAc
# In short: as §1
binder,measurement,setting,value
B1,glycan array binding signal (z-score),Gal3S(b1-4)Glc6S,-0.088
same,glycan array binding signal (z-score),Gal3S6S(b1-4)GlcNAc6S,-0.045
same,glycan array binding signal (z-score),GalNAc(b1-4)Gal(b1-4)Glc,-0.096
same,glycan array binding signal (z-score),[1],-0.075
same,glycan array binding signal (z-score),[2],-0.081
same,glycan array binding signal (z-score),[3],0.075
same,glycan array binding signal (z-score),[4],-0.094
same,glycan array binding signal (z-score),[5],-0.071
same,glycan array binding signal (z-score),[6],-0.048
same,glycan array binding signal (z-score),[7],-0.029
same,glycan array binding signal (z-score),[8],-0.126
same,glycan array binding signal (z-score),[9],-0.102
same,glycan array binding signal (z-score),[10],0.068
same,glycan array binding signal (z-score),[11],-0.047
same,glycan array binding signal (z-score),[12],-0.118
same,glycan array binding signal (z-score),[13],-0.025
same,glycan array binding signal (z-score),[14],-0.047
same,glycan array binding signal (z-score),[15],-0.079
same,glycan array binding signal (z-score),[16],-0.088
same,glycan array binding signal (z-score),[17],-0.012
same,glycan array binding signal (z-score),[18],-0.107
same,glycan array binding signal (z-score),[19],-0.086
same,glycan array binding signal (z-score),[20],-0.094
same,glycan array binding signal (z-score),[21],-0.107
same,glycan array binding signal (z-score),[22],-0.042
